# Test results from ChEMBL document CHEMBL3988442, “University of Dundee, Small-Polar-MMV Screening Library” (2021).
# In all, about 66,000 compounds went through this assay and about 960 (1.5%) showed an effect of 50% or more. Many of the other results were omitted from the sample, so strong results are more common in it than they were.
# Tested on: Trypanosoma brucei
# Experiment: Trypanosoma brucei 72 hour study
# Assay type: functional, organism-based
# Parameters: scale not given: in the data most compounds retested in dose-response had high values
structure (smiles),measurement,setting,value
CC(C)CCN(CCC(C)C)Cc1nc2c(cnn2C)c(=O)[nH]1,Percent Effect,"30.3 µM, […]",99.67%
COCc1cccc(C(=O)N2C[C@H]3CC[C@@H]2CN(Cc2cscn2)C3)n1,Percent Effect,"30 µM, 30.03 µM",-49.27%
CCc1nnc2n1CCN(C(=O)CCOc1ccc(C)cc1C)C2,Percent Effect,"30 µM, 30.03 µM",-30.52%
CC(Nc1c(F)cc(C#N)cc1F)c1cccc(S(N)(=O)=O)c1 (stereo not given),Percent Effect,"30 µM, 30.03 µM",39.53%
Cc1c(C)n(-c2ccccn2)c2nc3c(c(N)c12)CCCC3,Percent Effect,"30 µM, 30.03 µM",65.81%
c1ccc(-c2nnc3sc(CCN4CCCC4)nn23)cc1,Percent Effect,"30 µM, 30.03 µM",-48.79%
CN(C)C(=O)CN1CCC(c2c(C(N)=O)sc3ncccc23)C1 (stereo not given),Percent Effect,"30.3 µM, […]",-20.96%
O=C(Cc1ccc2c(c1)CCCC2)Nc1cccnc1N1CCSCC1,Percent Effect,"30 µM, 30.03 µM",7.169%
CN(C)C(=O)c1cc2c(nc1NCC1CC1)CCNCC2,Percent Effect,"30.3 µM, […]",-109.7%
COc1cccc(OC)c1CN1CC(=O)N(c2ccc(C)cc2)CC1C (stereo not given),Percent Effect,"30 µM, 30.03 µM",102.6%
CCCc1cc(C(=O)N2C[C@H](O)[C@@H](N3CCCC3)C2)ccn1,Percent Effect,"30.3 µM, […]",-5.682%
COCCN1C[C@H](OCc2csc(C)n2)[C@H]2COC[C@H]21.O=C(O)C(F)(F)F.O=C(O)C(F)(F)F,Percent Effect,"30 µM, 30.03 µM",-14.33%
CC(C)NC(=O)c1cc2c(c3ccccc3n2C)n1C(=O)N(C)C,Percent Effect,"30 µM, 30.03 µM",61.67%
Cc1noc(C)c1CN1CC[C@@H](OCC2CC2)[C@@H](Cc2ccccc2)C1.O=C(O)C(F)(F)F,Percent Effect,"30 µM, 30.03 µM",12.8%
CN(CC1COc2ccccc2O1)C(=O)C1=NN(C)C(=O)CC1 (stereo not given),Percent Effect,"30 µM, 30.03 µM",-29.23%
Cl.Cn1ccnc1Sc1ccc(N)cn1,Percent Effect,"30 µM, 30.03 µM",-0.5458%
O=C(O)C(F)(F)F.OCCN1CCOC2(CCCN(c3cccc(F)c3)C2)C1 (stereo not given),Percent Effect,"30 µM, 30.03 µM",21.19%
COc1ccc(CNC(=O)NCc2c(C)cc(C)[nH]c2=O)cc1,Percent Effect,"30 µM, 30.03 µM",50.39%
Cc1sc(CN)nc1-c1ccc(Cl)cc1.Cl,Percent Effect,"30 µM, 30.03 µM",-33.68%
O=C(NCCCNc1ccc(C(F)(F)F)cn1)c1ccc(F)cc1,Percent Effect,10 µM,-67.47%
Cc1nc(CCN2CCC(Oc3ccccc3F)CC2)c(C)s1,Percent Effect,"30.3 µM, […]",14.09%
Cc1nc(C)c(CCN2CCC(Oc3ccccc3F)CC2)s1,Percent Effect,"30.3 µM, […]",55.32%
Cc1nc(CCN2CCC(Oc3ccccc3F)CC2)cs1,Percent Effect,"30.3 µM, […]",-2.649%
O=C(O)C(F)(F)F.O=C(O)C(F)(F)F.O=C1NC2(CCN(Cc3ccsc3)CC2)CC1c1ccncc1 (stereo not given),Percent Effect,"30 µM, 30.03 µM",34.47%
CC(C)n1c(=O)nc2n1C(=O)N(c1ccc(F)cc1)C2,Percent Effect,"30 µM, 30.03 µM",24.9%
COc1cc(Cl)cc(CN2CCCC(N3CCCC3)C2)c1OC (stereo not given),Percent Effect,"30 µM, 30.03 µM",-17.8%
c1sc(C2CCCCC2)nc1CN1CCn2c(nnc2C2CC2)C1,Percent Effect,"30.3 µM, […]",99.05%
c1cnc(-c2nc(CN3CCn4c(nnc4C4CC4)C3)cs2)nc1,Percent Effect,"30 µM, 30.03 µM",1.717%
c1sc(C2CCCC2)nc1CN1CCn2c(nnc2C2CC2)C1,Percent Effect,"30 µM, 30.03 µM",-23.12%
Cc1csc(C(=O)N2CCCC(c3[nH]ncc3S(C)(=O)=O)C2)c1 (stereo not given),Percent Effect,"30.3 µM, […]",68.17%
Cc1ccsc1C(=O)N1CCCC(c2[nH]ncc2S(C)(=O)=O)C1 (stereo not given),Percent Effect,"30.3 µM, […]",-15.29%
Cc1ccc(C(=O)N2CCCC(c3[nH]ncc3S(C)(=O)=O)C2)s1 (stereo not given),Percent Effect,"30.3 µM, […]",-30.56%
COCCN1CCC2(CC1)CN(C(=O)c1cccs1)CCO2.O=C(O)C(F)(F)F,Percent Effect,"30.3 µM, […]",-16.53%
CN(C)CCO[C@H]1CN(C(=O)c2cccs2)[C@@H]2COC[C@H]12.O=C(O)C(F)(F)F,Percent Effect,"30 µM, 30.03 µM",4.197%
CC(C)Sc1ccc(C(C)Nc2nc3c(cnn3C)c(=O)[nH]2)cc1 (stereo not given),Percent Effect,"30.3 µM, […]",62.45%
CC(Nc1nc2c(cnn2C)c(=O)[nH]1)c1ccc2c(c1)CCCC2 (stereo not given),Percent Effect,"30.3 µM, […]",35.38%
CC(Nc1nc2c(cnn2C)c(=O)[nH]1)c1ccc(F)cc1 (stereo not given),Percent Effect,"30.3 µM, […]",-23.37%
CCC(=O)Nc1ccc(C(C)Nc2nc3c(cnn3C)c(=O)[nH]2)cc1 (stereo not given),Percent Effect,"30.3 µM, […]",99.39%
CC(Nc1nc2c(cnn2C)c(=O)[nH]1)c1ccccn1 (stereo not given),Percent Effect,"30.3 µM, […]",-31.46%
Cc1ccc(C(C)N(C)Cc2nc3c(cnn3C)c(=O)[nH]2)cc1 (stereo not given),Percent Effect,"30 µM, 30.03 µM",18.7%
CSCC[C@H](N)c1nnc(SCC(=O)Nc2ccc(Br)cc2)o1.Cl,Percent Effect,"30 µM, 30.03 µM",-43.15%
CC(CNC(=O)c1ccc(F)cc1I)N1CCCC1 (stereo not given),Percent Effect,"30.3 µM, […]",0.5476%
COCCC(=O)NCCn1nc(C2CCNC2)c2cccnc21.Cl (stereo not given),Percent Effect,"30.3 µM, […]",-11.01%
Cc1nc(CN2CCC(O)(c3ccccc3F)CC2)c2ccccn12.O=C(O)CC(O)(CC(=O)O)C(=O)O,Percent Effect,"30.3 µM, […]",-5.12%
Cc1cccc(C)c1NC(=O)c1cc(S(N)(=O)=O)c(C)o1,Percent Effect,"30 µM, 30.03 µM",-12.34%
Cc1nc(C2(O)CCCNCC2)sc1CCOc1ccc(F)c(F)c1.Cl (stereo not given),Percent Effect,"30.3 µM, […]",101.7%
Cc1nccc(CNC(=O)NCCOc2ccc(F)c(F)c2)n1,Percent Effect,"30.3 µM, […]",8.406%
CC1(C(=O)NCc2cccnc2Oc2ccc(F)c(F)c2)CCCNC1 (stereo not given),Percent Effect,"30 µM, 30.03 µM",-31.1%
Cn1cc(CNC(=O)NCCOc2ccc(F)c(F)c2)cn1,Percent Effect,"30 µM, 30.03 µM",-10%
Cc1cc(CNC(=O)NCCOc2ccc(F)c(F)c2)on1,Percent Effect,"30 µM, 30.03 µM",-38.02%
